A selection: hits, their analogues and other compounds. The true share with any hit is near 4.3%.
SMARCA2 act = SMARCA2 (BRM) function activators, primary screen, cell-based, luminescence, high throughput; MG213 cells, MMTV-luciferase reporter, dexamethasone, overnight; activation, % at 9.1 µM; hit rate 1% among 370,000; in the data active = activation above about 7.8%;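 note: 0% = vehicle wells and 100% = reference activator wells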
MITF TRPM1 HTS = activators of MITF-driven TRPM1 promoter reporter, primary screen, cell-based, SK-MEL-5, luciferase, single point. AID 588334, 2011. hit rate 0.75% among 300,000. SK-MEL-5 TRPM1-promoter luciferase, 24 h; % of positive control, neutral wells = 0. activation, % at 12.5 µM;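 active = mean activation of at least 80% with every replicate also reaching 80%; inconclusive = mean reaches 80% but some replicate falls short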;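 note: 0% = neutral control wells and 100% = parthenolide positive control wells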
Wnt act = Wnt/beta-catenin pathway activators, primary screen, cell-based, plate reader, single point; AID 743398, 2014; Wnt/beta-catenin reporter cell assay, activator; hit rate 1.2% among 300,000; activation, % at 9.35 µM; in the data active = activation above about 30%, passing the limit was not always enough; inconclusive = no clear call, values can overlap the other calls;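 note: 0% = neutral control wells and 100% = positive control wells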
esBAF inh = Bmi1 luciferase reporter increase in mESCs, primary screen, esBAF inhibitor project, mouse ES cells, Bmi1 luciferase knock-in, single point; reporter increase, % at 12.5 µM; hit rate 2% among 350,000; 24 h; 100% = twice the neutral-well signal; AID 602393, 2012; in the data active = activation above about 40%; inconclusive = no clear call, values can overlap the other calls;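 note: 0% = median of the plate's neutral control wells and 100% = double that signal; a rise in the Bmi1 reporter signal indicates esBAF inhibition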
MLL AF4-AF9 inh = inhibitors of AF4 peptide binding to AF9, primary screen, biochemical, AlphaScreen, biotin-AF4 peptide, FLAG-AF9, single point; AID 651704, 2012; hit rate 0.47% among 350,000; Protein AF-9 (Homo sapiens), P42568; inhibition, % at 10 µM;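 active = every replicate reaching a set inhibition limit, whatever the replicate mean, cut at about 25% in these data; inconclusive = mean inhibition reaches that limit but some replicates miss it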;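 note: 0% = plate neutral control median and 100% = total signal loss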
FGF22 binding = binders of human FGF22 protein, primary screen, FGF22 synaptogenesis inhibitor project, biophysical, thermal shift, single point; Fibroblast growth factor 22 (Homo sapiens), Q9HCT0; recombinant FGF22 thermal shift, SYPRO orange fluorescence; percent of sucrose octasulfate shift, DMSO zero; activity (Tm shift, normalised), % at 9.99 µM; hit rate 1.5% among 340,000; AID 651658, 2012;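 active = mean Tm shift, scaled 0 neutral to 100 positive control, at about 1.3% or above, every replicate too, limit read from the data; inconclusive = no clear call, values can overlap the other calls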
Target sequence (Q9HCT0 whole entry, looked up): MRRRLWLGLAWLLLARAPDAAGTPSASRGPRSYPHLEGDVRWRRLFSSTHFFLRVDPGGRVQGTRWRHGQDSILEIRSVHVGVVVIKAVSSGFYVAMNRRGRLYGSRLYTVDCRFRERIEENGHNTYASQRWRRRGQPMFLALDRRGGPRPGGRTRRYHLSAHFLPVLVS
* hit, by the source's call; ? = inconclusive; . = no result given.

SMILES | SMARCA2 act | MITF TRPM1 HTS | Wnt act | esBAF inh | MLL AF4-AF9 inh | FGF22 binding
C[C@@H]1CCCCO[C@H](CN(C)C(=O)NC2CCCCC2)[C@H](C)CN([C@@H](C)CO)C(=O)c2cc(NS(C)(=O)=O)ccc2O1 | . | . | . | 2 | . | 0
CCC(CC)c1nnc(NC(=O)COc2ccc3c(c2)OCO3)s1 | -3 | 8 | 1 | 0 | -5 | 0
O=C(CCCc1ccccc1)Nc1ccccc1C(F)(F)F | 1 | . | -1 | 72* | -3 | 0
Nc1ncn([C@@H]2O[C@H](CO)[C@@H](O)[C@H]2O)c(=O)n1 | 0 | -77 | -11 | 67* | -2 | 0
Cc1csc(NC(=O)c2ccc(COc3ccccc3)o2)n1 | -3 | 48 | 27 | 63* | -4 | 0
CC(NC(=O)CSc1n[nH]c(=O)[nH]c1=O)C1CC2CCC1C2 (stereo unspecified) | 1 | -9 | -1 | . | 7 | 0
COc1ccc(-c2ccc(SCC(=O)N3CC(=O)Nc4ccccc43)nn2)cc1 | 0 | 34 | 7 | 49* | 2 | 0
O=C(COc1ccccc1Cl)Nc1ccc2c(c1)OCCO2 | 6 | 54 | . | 49* | . | .
Cn1ncc([N+](=O)[O-])c1C(=O)Nc1ccc(Cl)cc1 | -4 | -2 | -1 | 5 | 1 | 0
CC(C)NC(=O)Nc1ccc2c(c1)CC(=O)N([C@H](C)CO)C[C@H](C)[C@@H](CN(C)C(=O)Nc1ccccc1)O2 | . | . | . | -1 | -4 | 0
Cc1ccccc1-c1noc(-c2cccs2)n1 | 0 | . | 18 | 54* | -4 | 0
CN(C)c1ccc(/C=C2\c3ccccc3C(=O)N2c2ccccc2)cn1 | 6 | . | 2 | 34 | 15 | 0
O=C(COC(=O)c1cccc(-n2cnnn2)c1)c1ccc(Br)cc1 | 4 | 22 | 23 | 49* | 0 | 0
CC(NC(=O)COc1ccc(N(C)S(=O)(=O)c2ccccc2)cc1)c1ccccc1 (stereo unspecified) | -5 | -9 | -1 | -9 | -3 | 43*
O=C(Nc1ccc(Cl)cc1)N1CCC(c2ccccc2)C1 (stereo unspecified) | 0 | 116* | 56* | . | 6 | 41
Oc1c(C=Nc2cccnc2)sc2ccccc12 | 7.9* | 8 | . | . | . | .
O=C(Nc1nnc(CCc2ccccc2)s1)c1cccs1 | 4 | 26 | . | 46* | . | .
O=C(N/N=C/c1cccs1)c1cc(-c2cccc3ccccc23)n[nH]1 | 1 | 18 | . | . | 10 | 44*
CC=Cc1ccc2n(c1=O)C[C@@H]1[C@@H](CO)[C@H](C(=O)NC3CCC3)[C@H]2N1Cc1ccncc1 (mixture of isomers) | . | . | . | . | -2 | .
CCOC(=O)c1c(C=O)c2sc(C)cc2n1C | 1 | 24 | 44* | 6 | ? | 0
COc1ccc(N)cc1-n1cnnn1 | -1 | 2 | 0 | . | 0 | 0
O=C(c1cnccn1)N1CC(=O)N2[C@@H](CO)[C@H](c3ccc(C#CC4CCCCC4)cc3)[C@@H]2C1 | . | . | . | . | -3 | .
Nc1ccc(Cl)c(-c2nc3ncccc3o2)c1 | 2 | 38 | -4 | ? | . | .
O=[N+]([O-])c1cccc(/C=N/Nc2nc(NCc3ccccc3)nc(N3CCOCC3)n2)c1O | -1 | -50 | 0 | . | 19 | 44*
O=C(C[n+]1cccc2ccccc21)c1ccccc1 | 3 | -17 | . | 2 | . | .
N#CC1=C(N)Oc2ccc3ccccc3c2C1c1cccnc1 (stereo unspecified) | -2 | -30 | -2 | . | -2 | 43*
C[C@@H]1CN([C@@H](C)CO)C(=O)c2c(c3ccccc3n2C)-c2ccccc2CO[C@@H]1CN(C)Cc1ccc2c(c1)OCO2 | . | . | . | . | 5 | 0
CCNC(=O)N1CCN(c2ccc(N3CCN(Cc4ccccc4)[C@H](C)C3)c(C)c2)[C@@H](C)C1 | -4 | . | -3 | . | . | 40*
